Screens from PubChem BioAssay.
This is a sample that favours compounds with a hit; in the whole collection about 12% have one here.
Insulin prom up – MIN6 insulin promoter up-regulation; MIN6 insulin promoter-GFP reporter, high-content imaging; stronger effect = higher value; z-score at 5 µM; 0.3% of 190,000 active;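 active means z-score above 3 at 5 µM with at least 500 cells counted in the well; inconclusive means wells under 500 cells, flagged as cytotoxic or low count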
WT yeast gro inh – growth inhibition of WT yeast, mitochondrial fusion screen; mitochondrial fusion phenotypic screen, WT strain; inhibition, % at 10 µM; 2.1% of 190,000 active; in the data active means inhibition above about 58%; tested in S. cerevisiae
Lmaj promast – Leishmania major promastigote growth inhibition; Leishmania major promastigotes, resazurin fluorescence viability; inhibition, % at 10 µM; 9% of 200,000 active; AID 1063; in the data active means inhibition above about 50%;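 further: promastigotes grown with compound for 44 hours at 28 °C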
INS promoter inh – TRM-6 insulin promoter activity inhibition | AID 1273 | inhibition, % at 2 µM | 0.9% of 130,000 active | TRM-6 cells (human fetal islet line), insulin promoter-eGFP reporter, imaging; reporter expression induced with tamoxifen;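 active means inhibition above the mean plus 3 SD, with well images judged a real hit on visual review, cut at about 60% in these data, passing the limit was not always enough; inconclusive means inhibition over the cutoff but images rejected on review; inactive means inhibition not above the cutoff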
Cl transport mod – KCC2 (human) Cl- transport modulation; KCC2 cells, thallium flux FluoZin-2 fluorescence; B-score of Tl+ flux slope (higher = more flux/activation; lower = inhibition) at 10 µM; Q9H2X9; 2.2% of 190,000 active;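 active means thallium flux slope and its plate-corrected score both differing from the plate sample mean at a set confidence after two filtering rounds, in either direction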;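 further: slope of fluorescence scaled to starting intensity during 10 to 20 s after thallium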
ROMK mod – human ROMK K+ channel modulation, primary screen | Tet-inducible ROMK, thallium flux fluorescence; actives lie on both sides | B-score at 10 µM | AID 1918 | 2% of 130,000 active | P48048;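 active means signal ratio slope over the read window, or its plate-corrected B-score, at least 3 SD from the plate mean, either direction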;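 further: B-score of the F/F0 ratio slope over 7 to 12 s after thallium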
Target sequence (P48048 whole entry, looked up): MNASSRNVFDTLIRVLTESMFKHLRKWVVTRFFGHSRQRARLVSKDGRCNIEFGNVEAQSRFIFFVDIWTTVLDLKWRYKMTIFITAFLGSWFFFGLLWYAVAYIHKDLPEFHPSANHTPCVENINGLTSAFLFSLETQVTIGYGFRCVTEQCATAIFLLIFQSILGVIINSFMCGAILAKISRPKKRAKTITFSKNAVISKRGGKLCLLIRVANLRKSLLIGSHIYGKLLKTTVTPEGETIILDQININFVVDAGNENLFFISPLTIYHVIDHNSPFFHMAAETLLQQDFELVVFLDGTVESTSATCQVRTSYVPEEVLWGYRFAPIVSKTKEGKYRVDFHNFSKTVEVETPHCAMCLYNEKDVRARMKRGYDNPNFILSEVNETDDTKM
KCC2 secondary – confirmation of human KCC2 transport modulators; normalised thallium flux (F/F0 slope) at 10 µM; 15% of 3,700 active; shares compounds with Cl transport mod; AID 1713; HEK293-KCC2, thallium flux, FluoZin2 fluorescence; stronger effect = higher value;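 active means thallium flux slope above the same plate's solvent-only control mean plus 3 SD; inconclusive means the two replicate wells disagree; inactive means no significant difference from solvent-only control wells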
KCC2 bumet counter – bumetanide-insensitive thallium flux in KCC2 cells with ouabain, counter-screen; shares compounds with Cl transport mod; HEK293-KCC2 + bumetanide/ouabain, thallium flux FluoZin2; stronger effect = higher value; normalized thallium flux at 10 µM; 49% of 3,700 active;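 active means thallium entry rate above the same plate's blocked-transporter control wells by more than 3 SD; inconclusive means the two repeat wells disagree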;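 further: raw slope of fluorescence over initial fluorescence between 10 and 20 s after thallium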
KCC2 secondary2 – KCC2 (human) modulation, second secondary assay; 23% of 3,700 active; HEK293-KCC2, thallium flux FluoZin2 fluorescence; actives lie on both sides; F/F0 rise rate, 10–20 s post-thallium; shares compounds with Cl transport mod; normalized thallium flux at 10 µM;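 active means thallium flux slope more than 3 SD above or below the plate's solvent-only control mean, mostly below; inconclusive means the two repeat wells disagreed; inactive means no significant shift from solvent-only controls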
HEK293 Tl flux – parental HEK flux effect, counter-screen; shares compounds with Cl transport mod; HEK293 parental cells, thallium flux FluoZin2, ouabain; baseline-ratio fluorescence slope, 10–20 s after thallium; thallium flux rate (normalised fluorescence) at 10 µM; 46% of 3,700 active;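 active means thallium flux rate significantly above the same plate's solvent-only control wells, beyond their mean plus 3 SD; inconclusive means the two replicate wells gave conflicting results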
KCC2 retest ouab – modulates human KCC2 on retest with ouabain. AID 1717. HEK293-KCC2, thallium flux FluoZin2 fluorescence; bidirectional: low = inhibitor, high = activator. raw Tl+ flux slope (below DMSO = inhibition, above = activation) at 10 µM. 48% of 3,700 active. shares compounds with Cl transport mod;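 active means thallium flux slope beyond 3 SD from same-plate DMSO control mean in most replicates, usually higher, sometimes lower; inconclusive means repeat tests gave conflicting results; inactive means no significant difference from controls in most replicates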;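 further: slope of initial-normalized fluorescence between seconds 10 and 20 after thallium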
HEK293 Tl flux2 – acts in parental HEK cells, second KCC2 counter-screen. shares compounds with Cl transport mod. HEK293 parental, thallium flux FluoZin-2 fluorescence slope. thallium flux slope at 10 µM. 33% of 3,700 active. AID 1718;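 active means thallium flux slope above the same plate's solvent-control mean plus 3 SD in both duplicate wells; inconclusive means duplicate wells that disagreed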;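 further: run without ouabain in cells lacking the KCC2 cotransporter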
Of the large screens only hits and unclear results are named; the others gave an inactive call (follow-up assays come after a bar, where shown).

CC1Cc2ccccc2N1C(=O)CSc1nnc2n1C(C)(C)Cc1ccccc1-2 (stereo not given)	Lmaj promast 52, Cl transport mod -5.6 (no result: ROMK mod) | KCC2 secondary inactive | KCC2 bumet counter inconclusive | KCC2 secondary2 0.024 | HEK293 Tl flux inactive | KCC2 retest ouab inconclusive | HEK293 Tl flux2 inactive
CC(C)OC(=O)c1ccc(COC(=O)c2cccc(-c3nnc(-c4ccccc4)o3)c2)cc1	none (no result: INS promoter inh, ROMK mod)
Cc1ccc(-c2cc(C)nc3nc(N)nn23)cc1	none
CC1CCC(C(=O)NNC(=O)c2cc(-c3ccco3)[nH]n2)CC1 (stereo not given)	Cl transport mod -2.9 (no result: INS promoter inh) | KCC2 secondary inactive | KCC2 bumet counter inactive | KCC2 secondary2 inactive | HEK293 Tl flux inconclusive | KCC2 retest ouab inconclusive | HEK293 Tl flux2 inactive
O=C(CCCNC(=O)/C(=C/c1ccc(F)cc1)NC(=O)c1ccccc1)OCc1ccccc1	Cl transport mod -3.2 (no result: INS promoter inh, ROMK mod) | KCC2 secondary inactive | KCC2 bumet counter inactive | KCC2 secondary2 inactive | HEK293 Tl flux inactive | KCC2 retest ouab 0.0178 | HEK293 Tl flux2 inactive
COc1c(F)c(F)c(C(=O)Nc2ccccc2N2CCN(C(C)=O)CC2)c(F)c1F	none (no result: ROMK mod)
Cc1ccc(NC(=O)C2OCCc3ccccc32)cc1C (stereo not given)	none (no result: Insulin prom up)
O=C(NCCc1csc(-c2ccccc2)n1)c1cccs1	none (no result: INS promoter inh, Cl transport mod, ROMK mod) | KCC2 secondary inactive | KCC2 bumet counter inactive | KCC2 secondary2 0.0227 | HEK293 Tl flux inactive | KCC2 retest ouab 0.014 | HEK293 Tl flux2 inactive
c1cncc(CSc2ccc(-c3ccc4c(c3)OCO4)nn2)c1	none (no result: Insulin prom up)
COc1cccc(C2Oc3ccccc3C3CC(c4cccs4)=NN32)c1 (stereo not given)	Cl transport mod 6.5 (no result: WT yeast gro inh, Lmaj promast, INS promoter inh, ROMK mod) | KCC2 secondary inactive | KCC2 bumet counter 0.019 | KCC2 secondary2 inactive | HEK293 Tl flux 0.013 | KCC2 retest ouab inactive | HEK293 Tl flux2 0.016
CC(/C=N/n1c(-c2ccccn2)n[nH]c1=S)=C\c1ccccc1	Cl transport mod 8.4 (no result: WT yeast gro inh, Lmaj promast, INS promoter inh, ROMK mod) | KCC2 secondary inactive | KCC2 bumet counter 0.029 | KCC2 secondary2 inactive | HEK293 Tl flux 0.013 | KCC2 retest ouab inconclusive | HEK293 Tl flux2 inactive
CCCOC(=O)c1cc(=O)[nH]c2ccccc12	none (no result: INS promoter inh, ROMK mod)
Cc1ccc(S(=O)(=O)N(CC(=O)NCCSCc2ccco2)c2ccc(F)cc2)cc1	Cl transport mod -4.3 (no result: INS promoter inh) | KCC2 secondary inactive | KCC2 bumet counter inactive | KCC2 secondary2 inactive | HEK293 Tl flux inactive | KCC2 retest ouab 0.016 | HEK293 Tl flux2 inactive
Cc1ccc(NC(=O)CCCSc2nc3ccccc3[nH]2)cc1	none
CCOC(=O)N1CCN(C(=O)c2ccc3c(=O)n(CCC4=CCCCC4)c(=S)[nH]c3c2)CC1	none (no result: Cl transport mod)
Cc1c(-c2ccccc2)oc2nc3c(c(=O)n(C)c(=O)n3C)n12	none (no result: WT yeast gro inh, Lmaj promast, INS promoter inh, Cl transport mod, ROMK mod)
CC(COC(=O)c1ccccc1)(COC(=O)c1ccccc1)/[N+]([O-])=C/c1ccccc1	none (no result: Insulin prom up)
CCOC(=O)c1cc(-c2ccc(OC)cc2)n(CCC(=O)NCCN2CCC(C)CC2)c1C	none
CCN(CCCNC(=O)CN(C)S(=O)(=O)c1cccc2nsnc12)c1cccc(C)c1	none (no result: INS promoter inh, Cl transport mod)
COCCn1c(SC2CCOC2=O)nc2ccccc2c1=O (stereo not given)	none (no result: Insulin prom up, INS promoter inh)
CCN(CC)c1ccc(/C=N/NC(=S)NC)c(O)c1	Lmaj promast 83, Cl transport mod 5.1 (no result: INS promoter inh) | KCC2 secondary inactive | KCC2 bumet counter 0.013 | KCC2 secondary2 inactive | HEK293 Tl flux inconclusive | KCC2 retest ouab inactive | HEK293 Tl flux2 inactive
CCOC(=O)c1c(N2C(=O)Nc3cc(Cl)c(Cl)cc3N2O)sc2c1CCCCC2	Cl transport mod -5.2 (no result: Insulin prom up, ROMK mod) | KCC2 secondary inactive | KCC2 bumet counter 0.013 | KCC2 secondary2 inactive | HEK293 Tl flux inactive | KCC2 retest ouab inconclusive | HEK293 Tl flux2 inactive
O=C(Cc1csc(-c2ccccc2)n1)NCc1cccs1	Cl transport mod -4.58 | KCC2 secondary inactive | KCC2 bumet counter inactive | KCC2 secondary2 inconclusive | HEK293 Tl flux inconclusive | KCC2 retest ouab 0.0128 | HEK293 Tl flux2 inactive
Cc1ccc(-n2ncc3c(SCc4cccc(C)c4)ncnc32)cc1	Cl transport mod 6.56 (no result: INS promoter inh, ROMK mod) | KCC2 secondary inactive | KCC2 bumet counter 0.022 | KCC2 secondary2 0.0416 | HEK293 Tl flux 0.0225 | KCC2 retest ouab 0.0312 | HEK293 Tl flux2 0.0262
COCC(=O)Nc1ccc(Nc2ccccc2)cc1	none (no result: ROMK mod)
COCC(O)CSc1nc(C)[nH]c1[N+](=O)[O-] (stereo not given)	Cl transport mod -5.2 | KCC2 secondary inactive | KCC2 bumet counter inactive | KCC2 secondary2 inactive | HEK293 Tl flux inactive | KCC2 retest ouab inactive | HEK293 Tl flux2 inactive
CSc1nc2sc3c(c2c(=O)n1C1CCCCC1)CCN(C)C3	none | KCC2 secondary inactive | KCC2 bumet counter inactive | KCC2 secondary2 inactive | HEK293 Tl flux inactive | KCC2 retest ouab inactive | HEK293 Tl flux2 inactive
c1ccc(-c2csc(Cc3nnc4n3CCCCC4)n2)cc1	none (no result: ROMK mod) | KCC2 secondary inactive | KCC2 bumet counter inactive | KCC2 secondary2 inactive | HEK293 Tl flux inactive | KCC2 retest ouab 0.014 | HEK293 Tl flux2 inactive
COc1ccc(CNC(=O)CSc2nnnn2C)cc1OC	none (no result: INS promoter inh)
Cc1ccc(Nc2nc(CSc3nnc(-c4ccccc4C)n3C)cs2)cc1	none
CCOC(=O)C1CCN(c2ccc([N+](=O)[O-])cc2)CC1	none
O=C(Nc1ccc(Cc2ccncc2)cc1)c1cccc([N+](=O)[O-])c1	Lmaj promast 73.8, Cl transport mod -4.17 (no result: Insulin prom up, ROMK mod) | KCC2 secondary inactive | KCC2 bumet counter inconclusive | KCC2 secondary2 0.0236 | HEK293 Tl flux inactive | KCC2 retest ouab inconclusive | HEK293 Tl flux2 inactive
CC1CN(c2nnc(-c3ccccc3)c3ccccc23)CC(C)O1 (stereo not given)	none (no result: INS promoter inh)
